The text below walks through data of PubChem BioAssay AID651820 (National Center for Advancing Translational Sciences (NCATS), 2012).

Structures are written as SMILES. About 12,000 (3.5%) of roughly 340,000 compounds were called active. Inconclusive results (about 18%) are left out. The sample holds actives, similar compounds and a random draw of the others, so the mix is not that of the screen. Values without a mark were called inactive. The call rests on the fitted dose curve; in most records, active means well fitted inhibition curve with a large enough effect; inconclusive means small, poorly fitted or top-dose-only effect, or another doubt; inactive means no such curve, though single readings can be large or run the other way.
On the % scale 0 is the no-effect control and ±100 the full control effect.

This assay in a line: qHTS Assay for Inhibitors of Hepatitis C Virus (HCV). Particulars: Huh7.5.1 HCVcc-Cre infection, luciferase reporter, 44 h; series mostly up to 41.8 µM; activity change, negative = inhibition: at the top concentration. The text has this: Hepatitis C virus (HCV) infects about 200 million people in the world. Many infected people progress to chronic liver disease including cirrhosis with a risk of developing liver cancer. To date, there is no effective vaccine for hepatitis C. Current therapy based on interferon is only effective in about half of the patients and is associated with significant adverse effects. The fraction of people with HCV who can complete a successful treatment is estimated to be no more than 10 percent. Recent development of direct-acting antivirals against HCV, such as protease and polymerase inhibitors, is promising but still requires combination with peginterferon and ribavirin for maximal efficacy. In addition, these agents are associated with high rate of resistance and many have significant side effects. Due to the lack of a culture system for infectious HCV, the search for new HCV drugs has been greatly hampered. […] High-throughput screening (HTS) with an infectious HCV system would cover the complete spectrum of potentially druggable targets in all stages of HCV lifecycle, and would have more biological relevance than other cell-based assays. Moreover, targeting several key processes in the viral life cycle may not only increase antiviral efficacy; more importantly, it may also reduce the capacity of the virus to develop resistance to the compound. The goal of this project is to identify novel HCV inhibitors as new therapies for hepatitis C, using a highly sensitive and specific assay platform which is based on a HCV infectious cell culture system established in the laboratory and adapted for high-throughput HCV drug screen. NIH Chemical Genomics Center [NCGC] NIH Molecular Libraries Probe Centers Network [MLPCN] MLPCN Grant: MH095511 Assay Submitter (PI): Jake Liang, NIDDK
The assay will start with plating 1,000 cells/well in 3 µL volume and culture for 4 h. Then 23 nL of compounds from the library collection will be added to each well, followed by adding 2.5 µL of HCVcc-Cre virus (~ 0.5 moi) and further cultured for 44 h before the luciferase assay. A volume of 4.5 µL luciferase substrates will be added to each well and the plates will be incubated at room temperature for 15 min. and then read for 15 sec. for the luciferase activity
(In qHTS, concentration-response curves come from the screen itself.)
As to `CCCN(CC(=O)Nc1ccccc1C)C(=O)c1ccc(OCC(=O)N2CCOCC2)c(OCC)c1`, the “activity change, negative = inhibition” value was -8.77%. On the same count and under the same terms, the figure for `COc1ccc(CC(=O)Nc2ccc3c(c2)CCC3)cc1S(=O)(=O)N1CCOCC1` is -3.24%.

As to `COc1cc2nc(Cl)nc(NCCO)c2cc1OC`, the “activity change, negative = inhibition” value was 4.09%. `COc1cc(C=O)c(Br)cc1OCC(=O)NCc1ccccc1`: the “activity change, negative = inhibition” value is -9.16%. For the compound `O=C(NCC1CCCCC1)NCC1CCCCC1`, the “activity change, negative = inhibition” value is 21.3%. Regarding `CCOc1ccccc1OCC(=O)Nc1ccccc1C(=O)NC1CC1`, the “activity change, negative = inhibition” value was 10.1%. Consider `COc1ccccc1CCC(=O)NNC(=O)c1ccncc1`, for which the “activity change, negative = inhibition” value was 0.729%. Turning to `O=C(Cc1ccccc1)NNC(=O)C1CCN(c2ncccn2)CC1`, the “activity change, negative = inhibition” value is -20.5%. In the case of `CCNC(=O)N1c2ccccc2Sc2ccccc21`, the “activity change, negative = inhibition” value was -20.7%. Still for that read-out and setting: the figure for `CCN(C(=O)CSc1ncnc2sccc12)c1c(N)n(Cc2ccccc2)c(=O)[nH]c1=O` is 5.2%; for `CCOc1ccc(NC(=O)CN(C)C(=O)Cc2sc(C)nc2-c2ccc(F)cc2)cc1OCC` it is -12.3%. Take `CCOc1ccc(NC(=O)COC(=O)C2CCC(=O)N2)c([N+](=O)[O-])c1` (stereo not given): the “activity change, negative = inhibition” value is 21.4%. Take `O=C(Nc1ccc(CSc2ccccc2)cc1)c1ccc(CN2CCOCC2)cc1`: the Potency was 3.16 µM (active). For `Cc1c(NC(=O)CN(C)CC(=O)Nc2ccc(F)c(F)c2F)c(=O)n(-c2ccccc2)n1C`, the “activity change, negative = inhibition” value is 2.52%. For the compound `Cc1cccc(N2CC(C(=O)Nc3ccccc3N3CCCC3)CC2=O)c1C` (stereo not given), the “activity change, negative = inhibition” value was -0.701%.

With `CCN(CC(=O)NCc1ccc(F)cc1)S(=O)(=O)c1ccc(Cl)s1`, the “activity change, negative = inhibition” value was -12.5%. Still for that read-out and setting: as for `O=C(COC(=O)C1(c2ccc(F)cc2)CCCC1)N1CCNC1=O`, the figure is 4.76%; as for `C[C@H]1CN([C@@H](C)CO)C(=O)Cc2cc(NS(C)(=O)=O)ccc2O[C@@H]1CN(C)CC1CC1`, 15.9%.

In the case of `COc1ccccc1NC(=O)N1C[C@@H]2C[C@@H](C1)c1cccc(=O)n1C2`, the Potency is 1 µM (active).

With `COc1ccccc1N1CCN(C(=O)Cn2nnc(-c3cccs3)n2)CC1`, the “activity change, negative = inhibition” value is -8.71%. `Cc1cccc(C)c1Nc1nnc(SCC(=O)Nc2sccc2C#N)s1`: the “activity change, negative = inhibition” value was -9.42%. Take `COc1cc(C(=S)NCc2ccccc2)cc(Br)c1O`: the “activity change, negative = inhibition” value was -13.2%. Take `CSc1ncc(Cl)c(C(=O)Nc2cc(C)ccc2C)n1`: the “activity change, negative = inhibition” value is 12%.

As for `NC(=O)c1ccc(CN2CCC(Cc3ccccc3)CC2)cc1`, the Potency is 11.2 µM (active). As to `O=C1C=C(c2ccnc3cc(Cl)ccc23)C[C@@H](c2ccc3c(c2)OCO3)C1`, the Potency was 3.16 µM (active). For `COCCN(CCOC)C(=S)Nc1ccccc1Cl`, the “activity change, negative = inhibition” value is -9.93%. Same read-out and setting: the figure for `O=c1[nH]c(CN2CCOCC2)nc2cc(Cl)ccc12` is 3.38%. Same read-out and setting: as for `COc1ccc2[nH]c3c(c2c1)CCN1C(=O)C(CC(=O)NCCc2ccccn2)C[C@H](C(=O)N2CCOCC2)[C@@]31C` (stereo not given in full), the figure is -4.93%; as for `CC(C(=O)Nc1ccc(S(=O)(=O)N2CCCC2)cc1)N(C)Cc1ccc(F)cc1` (stereo not given), -4.33%.

On to `Clc1cccc(Cl)c1OCCOCCNCc1ccccc1`, for which the “activity change, negative = inhibition” value was -1.97%. Consider `COc1ccc(CCN(C(=O)COc2ccccc2)c2nc(-c3ccccc3)cs2)cc1OC`, for which the “activity change, negative = inhibition” value is -26%.

Turning to `CCN1CC(CN(C)Cc2nc(-c3ccc(Cl)cc3)no2)CC1=O` (stereo not given), the Potency was 11.2 µM (active).

Take `Cc1c(-c2ccccc2)nc(N)c(C#N)c1-c1cccs1`: the “activity change, negative = inhibition” value is 17.7%. As to `CCOC(=O)C(=Cc1ccccc1OC)C(=O)OCC`, the Potency is 25.1 µM (active). Turning to `CCOC(=O)Nc1ccc2c(c1)N(C(=O)CCN1CCN(CCO)CC1)c1ccccc1CC2`, the “activity change, negative = inhibition” value is 6.1%. For the compound `CC1=NNC(=O)C1Cc1c(Cl)cccc1Cl` (stereo not given), the “activity change, negative = inhibition” value is 6.34%. As for `Cc1ccc2nc(-c3ccccn3)cc(C(=O)Nc3ccc4c(c3)OCO4)c2c1`, the “activity change, negative = inhibition” value is -30%. On to `CCC(C)N(C(=O)CSc1nnnn1-c1ccccc1OC)C1CCS(=O)(=O)C1` (stereo not given), for which the “activity change, negative = inhibition” value was -3.37%. With `Cc1ccc(C)c(NC(=O)C2Cc3ccccc3CN2C(=O)OCc2ccccc2)c1` (stereo not given), the Potency is 10 µM (active). Consider `OCC1(CO)CC2(C1)CC(CO)(CO)C2`, for which the “activity change, negative = inhibition” value is 3.43%.

For `Cc1nn(C)cc1/C=C1\CCC/C(=C\c2cn(C)nc2C)C1=O`, the Potency was 10 µM (active). Take `O=c1[nH]c(N2CCN(Cc3ccc4c(c3)OCO4)CC2)nc2c1CCCC2`: the “activity change, negative = inhibition” value is 2.31%. Turning to `O=C1CCCCC1Sc1ccc(Cl)cc1[N+](=O)[O-]` (stereo not given), the “activity change, negative = inhibition” value is 11.8%. Same read-out and setting: as for `CCCc1nnc(SCC(=O)Nc2ccc(C(=O)OCC)cc2)o1`, the figure is 10.9%. For the compound `O=C(CCc1nc2sc3c(c2c(=O)[nH]1)CCCC3)NCC(=O)Nc1ccccc1Br`, the “activity change, negative = inhibition” value was 16.5%. Regarding `CCOC(=O)c1sc(=S)n2c1[nH]c(=O)c1ccc(C(=O)OC)cc12`, the “activity change, negative = inhibition” value was -9.87%. The same measure, in the same setting: as for `O=C(Nc1nc(-c2ccncc2)cs1)C1COc2ccccc2O1` (stereo not given), the figure is -28%; as for `Cc1ccc(S(=O)(=O)N2[C@@H](c3ccc(Br)cc3)C(C(=O)O)=C[C@H]2CC2CCCC2)cc1`, 4.65%. Take `COc1ccccc1C(=O)Nc1ccc(Nc2ccccc2)cc1`: the “activity change, negative = inhibition” value was 2.81%.

`Cc1ccc(Cl)c(OCC(=O)N(C)CC(=O)Nc2ccc(N3CCOCC3)cc2)c1`: the “activity change, negative = inhibition” value is -13.6%. With `O=C(Nc1ccc2nc3n(c(=O)c2c1)CCCC3)c1ccc(Cl)nc1`, the “activity change, negative = inhibition” value is -17.7%.

As for `O=C(NN=Cc1ccccc1O)NN=Cc1ccccc1O`, the Potency was 5.01 µM (active). As to `O=C(Nc1cccc(S(=O)(=O)NC2=NCCC2)c1)c1ccc(F)cc1F`, the “activity change, negative = inhibition” value was -7.06%. With `c1c2c(cc3sc(N4CCCCC4)nc13)OCCO2`, the “activity change, negative = inhibition” value is -2.95%. With `Cc1ccc(C)c(C(=O)COC(=O)Cn2[nH]c(=O)c3ccccc3c2=O)c1`, the “activity change, negative = inhibition” value is 6.08%. Still for that read-out and setting: as for `O=C(Nc1ccccc1-c1ccccc1)c1cccs1`, the figure is -24.9%. As for `CC1CCN(c2nc3c(c(=O)[nH]c(=O)n3C)n2CCCc2ccccc2)CC1`, the “activity change, negative = inhibition” value was 10.2%. Still for that read-out and setting: as for `Cc1ccc2nc(Nc3ccccc3O)nc(-c3ccccc3)c2c1`, the figure is 10.8%. In the case of `COc1cccc(CC(=O)OCC(=O)NCc2ccc3c(c2)OCO3)c1`, the “activity change, negative = inhibition” value is 15.7%.

Take `S=C(NCC1CCCO1)N1CCN(c2ccc(Cl)c(Cl)c2)CC1` (stereo not given): the Potency is 10 µM (active).

On to `O=S(=O)([N-]c1nc2ccccc2nc1-[n+]1ccc(Cc2ccccc2)cc1)c1ccc(Br)s1`, for which the Potency is 3.55 µM (active). Take `N=C(N)SCc1cccc2ccccc12`: the Potency was 6.31 µM (active). Turning to `CCC(=O)c1cc(F)ccc1OCC(=O)Nc1ccc2c(c1)OCCO2`, the “activity change, negative = inhibition” value is -10.2%. For the compound `CCSc1nnc(NC(=O)c2ccc(C)cc2)s1`, the “activity change, negative = inhibition” value was 13.7%. Take `NC(=O)NC(=O)C(OC(=O)CCNS(=O)(=O)c1ccccc1)c1ccccc1` (stereo not given): the “activity change, negative = inhibition” value is 22.6%. Take `COc1ccc(NC(=O)CN(C)C(=O)/C=C/c2cn(Cc3ccccc3)nc2-c2cccnc2)cc1`: the “activity change, negative = inhibition” value is 3.26%. In the case of `Cc1ccc(-c2csc(NC(=O)Cc3cccs3)n2)cc1C`, the “activity change, negative = inhibition” value is -1.69%.

As for `Cc1cc(NC(=O)CSc2nnnn2-c2ccc(F)cc2)no1`, the “activity change, negative = inhibition” value is 16.5%. On to `CC(C)OC(=O)c1ccc(NCc2cc(O)ccc2O)cc1Cl`, for which the Potency is 6.31 µM (active). Take `CCOC(=O)c1ccccc1NC(=O)COC(=O)C(Cc1c[nH]c2ccccc12)NC(C)=O` (stereo not given): the “activity change, negative = inhibition” value is 17%.
